From PubChem BioAssay (EPA / NIEHS)
Where “and” joins values, the source holds several entries; their conditions need not be identical. Equal values may be shown once. Inconclusive results are not listed. Some structures have more than one record in an assay (separate samples or runs), and their calls can disagree. Calls of active or inactive are those of the source. The calls were made as follows, unless noted: active = hit-call score of the fitted dose curve at least 0.9, where 1 is the maximum; inactive = score below 0.9.

Assays:
[1] = target: Glucocorticoid receptor (Homo sapiens) (UniProt P04150); assay: ATG_GR_TRANS: Attagene TRANS-FACTORIAL HepG2 Assay for human Glucocorticoid Receptor (GR) (AID 2282978; active = hit-call score of the fitted dose curve at least 0.9, where 1 is the maximum;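 also: activators score as hits since higher reporter transcript over DMSO is fitted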); conditions: HepG2 Attagene TRANS GR reporter, mRNA transcription
Chain of Glucocorticoid receptor (Homo sapiens) (P04150 whole entry, looked up, the tested form may be a part): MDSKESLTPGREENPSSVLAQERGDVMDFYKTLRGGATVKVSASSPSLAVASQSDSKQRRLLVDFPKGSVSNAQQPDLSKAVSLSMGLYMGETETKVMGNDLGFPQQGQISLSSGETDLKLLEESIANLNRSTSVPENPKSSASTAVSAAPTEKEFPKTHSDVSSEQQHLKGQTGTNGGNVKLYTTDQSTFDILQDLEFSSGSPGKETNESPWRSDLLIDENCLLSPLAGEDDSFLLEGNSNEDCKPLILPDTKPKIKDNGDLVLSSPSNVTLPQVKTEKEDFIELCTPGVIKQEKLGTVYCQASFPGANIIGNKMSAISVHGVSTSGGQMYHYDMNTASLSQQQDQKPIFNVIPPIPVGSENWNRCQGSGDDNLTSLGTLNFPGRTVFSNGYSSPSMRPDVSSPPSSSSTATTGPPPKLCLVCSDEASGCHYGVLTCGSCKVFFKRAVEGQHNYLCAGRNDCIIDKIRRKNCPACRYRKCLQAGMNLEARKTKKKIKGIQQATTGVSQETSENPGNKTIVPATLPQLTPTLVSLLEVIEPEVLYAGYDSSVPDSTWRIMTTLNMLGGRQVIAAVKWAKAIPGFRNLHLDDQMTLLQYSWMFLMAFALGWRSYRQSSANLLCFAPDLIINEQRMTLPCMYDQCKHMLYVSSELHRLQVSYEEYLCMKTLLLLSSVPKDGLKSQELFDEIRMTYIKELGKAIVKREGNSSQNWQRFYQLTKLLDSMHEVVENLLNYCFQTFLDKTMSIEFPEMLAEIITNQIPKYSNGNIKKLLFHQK
In short: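 Reporter transcript levels, detected by fluorescence after RT-PCR and capillary electrophoresis, served as the endpoint. HepG2 cells bearing transfected GAL4-UAS reporters responsive to NR-GAL4 chimeras were incubated with compound 24 h; DMSO defined baseline.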

[2] = target: Oxysterols receptor LXR-beta (Homo sapiens) (UniProt P55055); assay: ATG_LXRb_TRANS: Attagene TRANS-FACTORIAL HepG2 Assay for human Liver X Receptor beta (LXRb) (AID 2282981; active = hit-call score of the fitted dose curve at least 0.9, where 1 is the maximum); conditions: HepG2 Attagene TRANS GAL4-LXRb reporter, mRNA
Chain of Oxysterols receptor LXR-beta (Homo sapiens) (P55055 whole entry, looked up, the tested form may be a part): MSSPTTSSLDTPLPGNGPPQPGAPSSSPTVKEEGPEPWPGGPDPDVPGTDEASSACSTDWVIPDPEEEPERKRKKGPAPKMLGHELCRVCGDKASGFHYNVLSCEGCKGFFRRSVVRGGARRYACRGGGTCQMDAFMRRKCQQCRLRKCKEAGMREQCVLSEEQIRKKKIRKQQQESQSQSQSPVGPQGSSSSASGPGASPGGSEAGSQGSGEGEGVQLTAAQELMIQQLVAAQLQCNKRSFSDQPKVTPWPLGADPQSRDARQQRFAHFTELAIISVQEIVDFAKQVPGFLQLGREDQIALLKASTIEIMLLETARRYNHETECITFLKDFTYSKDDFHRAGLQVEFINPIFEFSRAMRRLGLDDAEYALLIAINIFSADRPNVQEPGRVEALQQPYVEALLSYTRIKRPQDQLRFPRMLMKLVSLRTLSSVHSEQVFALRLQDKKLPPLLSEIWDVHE
In short: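 Measures induction of a Gal4-driven reporter transcript in HepG2 cells expressing an exogenous LXRb-Gal4 fusion. Cells are exposed to compound for 24 h before RNA isolation and RT-PCR with capillary electrophoresis detection.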

[3] = target: Hepatocyte nuclear factor 4-alpha (Homo sapiens) (UniProt P41235); assay: ATG_HNF4a_TRANS: Attagene TRANS-FACTORIAL HepG2 Assay for human Hepatocyte Nuclear Factor 4 alpha (HNF4a) (AID 2282982; active = hit-call score of the fitted dose curve at least 0.9, where 1 is the maximum); conditions: HepG2 HNF4a transactivation reporter, mRNA readout
Chain of Hepatocyte nuclear factor 4-alpha (Homo sapiens) (P41235 whole entry, looked up, the tested form may be a part): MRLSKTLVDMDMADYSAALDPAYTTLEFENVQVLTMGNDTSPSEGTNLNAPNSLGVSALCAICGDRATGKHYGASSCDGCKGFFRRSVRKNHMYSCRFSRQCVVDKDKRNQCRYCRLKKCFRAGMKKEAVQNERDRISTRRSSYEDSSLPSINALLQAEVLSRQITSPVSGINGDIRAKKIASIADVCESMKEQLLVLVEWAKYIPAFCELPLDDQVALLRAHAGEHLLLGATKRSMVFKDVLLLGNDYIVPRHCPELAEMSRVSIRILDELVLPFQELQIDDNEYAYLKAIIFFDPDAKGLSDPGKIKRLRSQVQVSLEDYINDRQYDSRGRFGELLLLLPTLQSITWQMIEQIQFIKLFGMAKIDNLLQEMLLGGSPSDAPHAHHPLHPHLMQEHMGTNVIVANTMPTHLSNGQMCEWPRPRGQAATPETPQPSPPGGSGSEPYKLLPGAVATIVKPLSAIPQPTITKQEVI
In short: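 In this trans-factorial format, a chimeric HNF4a-GAL4 fusion drives a GAL4-UAS reporter in transfected HepG2 liver cells. After 24 h treatment, reporter mRNA induction is measured by RT-PCR with capillary electrophoresis, relative to DMSO.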

[4] = ATG_M_06_TRANS: Attagene TRANS-FACTORIAL HepG2 Assay for M06 Transcription Factor (Internal Marker) (AID 2282983; active = hit-call score of the fitted dose curve at least 0.9, where 1 is the maximum); conditions: HepG2 Attagene TRANS M06 internal marker reporter
In short: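 Human liver HepG2 cells bearing transiently transfected chimeric NR-GAL4 reporter units were treated with chemicals for 24 h. Total RNA was reverse-transcribed, reporter sequences amplified and labelled, then quantified by capillary electrophoresis. Activity was fitted upward relative to DMSO.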

[5] = ATG_M_32_TRANS: Attagene TRANS-FACTORIAL HepG2 Assay for M32 Transcription Factor (Internal Marker) (AID 2282984; active = hit-call score of the fitted dose curve at least 0.9, where 1 is the maximum;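 also: transcript level of a background control reporter unit measured by RT-PCR and capillary electrophoresis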); conditions: HepG2 Attagene TRANS M32 internal marker reporter
In short: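 After 24 h dosing of transfected HepG2 cells, total RNA was reverse-transcribed, reporter sequences PCR-amplified, 6-FAM labelled by primer extension and HpaI-digested before capillary electrophoresis. Signal increase over DMSO was fitted.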

[6] = target: Nuclear receptor subfamily 4 group A member 2 (Homo sapiens) (UniProt P43354); assay: ATG_NURR1_TRANS: Attagene TRANS-FACTORIAL HepG2 Assay for human Nuclear Receptor Related Protein 1 (NURR1) (AID 2282985; active = hit-call score of the fitted dose curve at least 0.9, where 1 is the maximum); conditions: HepG2 Attagene TRANS reporter, mRNA readout
Chain of Nuclear receptor subfamily 4 group A member 2 (Homo sapiens) (P43354 whole entry, looked up, the tested form may be a part): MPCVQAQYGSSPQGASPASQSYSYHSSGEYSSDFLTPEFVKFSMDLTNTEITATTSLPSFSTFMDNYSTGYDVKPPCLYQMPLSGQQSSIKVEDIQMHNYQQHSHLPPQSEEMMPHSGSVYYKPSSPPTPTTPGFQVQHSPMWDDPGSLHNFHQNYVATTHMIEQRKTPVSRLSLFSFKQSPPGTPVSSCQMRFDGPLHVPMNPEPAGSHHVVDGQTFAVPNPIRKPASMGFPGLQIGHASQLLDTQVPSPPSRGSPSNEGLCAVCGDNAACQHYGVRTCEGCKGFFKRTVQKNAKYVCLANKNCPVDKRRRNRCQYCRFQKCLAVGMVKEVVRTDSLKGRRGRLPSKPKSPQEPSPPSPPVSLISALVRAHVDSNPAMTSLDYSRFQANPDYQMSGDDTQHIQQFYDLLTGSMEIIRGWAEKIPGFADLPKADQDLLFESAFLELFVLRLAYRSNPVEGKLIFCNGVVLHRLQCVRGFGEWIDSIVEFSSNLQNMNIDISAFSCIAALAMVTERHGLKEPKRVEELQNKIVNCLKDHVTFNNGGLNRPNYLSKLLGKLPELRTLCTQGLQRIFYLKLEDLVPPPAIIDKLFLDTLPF
In short: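 Chimeric NR-Gal4 fusion activity measured in HepG2 after 24 h treatment. Reporter transcripts detected by RT-PCR and capillary electrophoresis fluorescence; positive-direction curve fitting against DMSO.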

[7] = target: Nuclear respiratory factor 1 (Homo sapiens) (UniProt Q16656); assay: ATG_NRF1_CIS: Attagene CIS-FACTORIAL HepG2 Assay for human Nuclear Respiratory Factor 1 (NRF1) Orphan Gene (AID 2282987); conditions: HepG2 NRF1 cis-element reporter, Attagene multiplex; actives raise or lower the signal
Chain of Nuclear respiratory factor 1 (Homo sapiens) (Q16656 whole entry, looked up, the tested form may be a part): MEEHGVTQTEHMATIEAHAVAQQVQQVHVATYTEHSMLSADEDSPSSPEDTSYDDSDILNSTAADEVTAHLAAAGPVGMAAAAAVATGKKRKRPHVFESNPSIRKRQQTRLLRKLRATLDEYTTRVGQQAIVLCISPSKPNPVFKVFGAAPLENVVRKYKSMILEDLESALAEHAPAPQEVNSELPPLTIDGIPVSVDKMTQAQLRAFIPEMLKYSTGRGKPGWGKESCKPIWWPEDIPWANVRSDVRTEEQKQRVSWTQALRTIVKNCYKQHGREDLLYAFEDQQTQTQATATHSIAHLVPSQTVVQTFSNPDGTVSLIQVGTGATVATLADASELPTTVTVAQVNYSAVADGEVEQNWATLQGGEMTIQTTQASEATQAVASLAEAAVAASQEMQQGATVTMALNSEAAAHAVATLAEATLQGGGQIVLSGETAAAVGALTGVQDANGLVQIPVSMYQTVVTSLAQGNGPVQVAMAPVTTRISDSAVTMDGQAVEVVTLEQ
In short: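 Cells (HepG2, transient MRTU transfection) are exposed to compound for 24 h, then RNA isolated and reporter mRNA amplified and fluorescently labelled. Fragments are separated by capillary electrophoresis; signal change is fitted bidirectionally relative to DMSO.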

[8] = target: Myc proto-oncogene protein (Homo sapiens) (UniProt P01106); assay: ATG_Myc_CIS: Attagene CIS-FACTORIAL HepG2 Assay for human Myelocytomatosis (Myc) Proto-Oncogene Transcription Factor (AID 2282990); conditions: HepG2, Attagene cis-reporter transcription factor activity; actives raise or lower the signal
Chain of Myc proto-oncogene protein (Homo sapiens) (P01106 whole entry, looked up): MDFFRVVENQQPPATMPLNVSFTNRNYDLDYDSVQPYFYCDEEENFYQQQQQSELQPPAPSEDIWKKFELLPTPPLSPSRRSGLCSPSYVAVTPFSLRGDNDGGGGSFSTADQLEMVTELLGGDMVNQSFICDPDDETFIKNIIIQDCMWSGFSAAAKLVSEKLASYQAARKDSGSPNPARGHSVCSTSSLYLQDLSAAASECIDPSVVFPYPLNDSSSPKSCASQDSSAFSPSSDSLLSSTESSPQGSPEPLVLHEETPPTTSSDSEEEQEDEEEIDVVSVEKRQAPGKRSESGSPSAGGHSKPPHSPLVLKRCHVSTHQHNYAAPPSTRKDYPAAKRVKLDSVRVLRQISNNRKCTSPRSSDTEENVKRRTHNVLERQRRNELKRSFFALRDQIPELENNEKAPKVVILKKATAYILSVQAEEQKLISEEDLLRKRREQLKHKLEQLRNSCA
In short: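 HepG2 cells transiently transfected with multiple cis-promoter-driven reporter transcription units, so endogenous TF activity is read. After 24 h compound exposure, reporter mRNA was quantified by RT-PCR, 6-FAM labelling, HpaI digestion and capillary electrophoresis; bidirectional fit versus DMSO.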

[9] = ATG_NF_kB_CIS: Attagene CIS-FACTORIAL HepG2 Assay for human Nuclear Factor Kappa B (NF-kB) (AID 2282991); conditions: HepG2 Attagene cis-factorial NF-kB reporter mRNA; actives raise or lower the signal
In short: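 Measures mRNA induction of an NF-kB-responsive cis-element reporter in HepG2 cells transfected with multiple reporter units, sampled 24 h post-dosing; quantified by fluorescence after RT-PCR and capillary electrophoresis, fitted for activation or inhibition against DMSO.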

[10] = ATG_NRF2_ARE_CIS: Attagene CIS-FACTORIAL HepG2 Assay for human Nuclear Factor Erythroid 2 Related Factor 2 (NFR2) response to Antioxidant Response Elements (ARE) (AID 2282992); conditions: HepG2 Attagene ARE/NRF2 reporter, transcription factor activity; actives raise or lower the signal;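 as to AC50: reporter mRNA level measured by RT-PCR and capillary electrophoresis fluorescence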
In short: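 Readout: reporter mRNA quantified by RT-PCR plus FAM-labelled primer extension, HpaI digestion and capillary electrophoresis, 24 h after dosing transfected HepG2 cells. Gain or loss of signal is fitted bidirectionally against DMSO baseline.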

[11] = target: Cellular tumor antigen p53 (Homo sapiens) (UniProt P04637); assay: ATG_p53_CIS: Attagene CIS-FACTORIAL HepG2 Assay for human p53 Transcription Factor (AID 2282994); conditions: HepG2 p53 cis-element reporter, Attagene mRNA; actives raise or lower the signal
Chain of Cellular tumor antigen p53 (Homo sapiens) (P04637 whole entry, looked up): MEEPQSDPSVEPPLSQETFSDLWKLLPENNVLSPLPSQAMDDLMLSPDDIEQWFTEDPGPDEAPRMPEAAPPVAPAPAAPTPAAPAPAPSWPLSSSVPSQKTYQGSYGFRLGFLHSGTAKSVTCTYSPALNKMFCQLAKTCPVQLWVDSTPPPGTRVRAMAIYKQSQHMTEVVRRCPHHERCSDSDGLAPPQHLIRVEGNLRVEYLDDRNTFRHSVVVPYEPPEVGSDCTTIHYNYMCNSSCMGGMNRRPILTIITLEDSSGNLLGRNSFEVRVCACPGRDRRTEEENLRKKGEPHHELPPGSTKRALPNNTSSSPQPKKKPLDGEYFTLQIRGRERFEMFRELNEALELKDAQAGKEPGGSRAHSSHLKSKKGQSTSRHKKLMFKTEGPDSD
In short: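 Read-out: reporter mRNA by RT-PCR plus capillary electrophoresis with fluorescence detection. Human HepG2 liver cells carried transfected multi-reporter cis-element constructs, dosed 24 h. Gain or loss of signal fitted bidirectionally against DMSO control.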

[12] = BSK_3C_TissueFactor: BioMAP Diversity Plus: 3C Assay for Tissue Factor Biomarker Activity (AID 2282997); conditions: BioMAP 3C HUVEC, tissue factor biomarker readout; actives raise or lower the signal
In short: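 Cells used were primary human umbilical vein endothelial cells. They were dosed with chemical, and after 24 h Tissue Factor was quantified by ELISA. Curves were fitted bidirectionally with DMSO as baseline.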

[13] = BSK_3C_uPAR: BioMAP Diversity Plus: 3C Assay for Urokinase-type plasminogen activator receptor (uPAR) Biomarker Activity (AID 2282998); conditions: BioMAP 3C HUVEC, uPAR biomarker ELISA; actives raise or lower the signal
In short: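 A multiplexed primary-cell system built on human umbilical vein endothelium was used, with chemical present for 24 h before reading. Cell-surface uPAR was detected by ELISA; signal change in either direction counted against DMSO.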

[14] = BSK_3C_VCAM1: BioMAP Diversity Plus: 3C Assay for Vascular cell adhesion molecule 1 (VCAM1) Biomarker Activity (AID 2282999); conditions: BioMAP 3C HUVEC, VCAM1 ELISA, cytokine-stimulated; actives raise or lower the signal
In short: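 Vascular primary endothelium (human umbilical vein) was exposed to chemicals and assayed 24 h later. VCAM-1 levels came from ELISA, with DMSO serving as baseline for bidirectional fitting.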

[15] = BSK_4H_Eotaxin3: BioMAP Diversity Plus: 4H Assay for Eotaxin 3 Biomarker Activity (AID 2283000); conditions: primary human endothelial cells (HUVEC); actives raise or lower the signal
In short: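 Endothelial primary cells (human umbilical vein) exposed to compound for 24 h. ELISA detection of Eotaxin-3.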

[16] = target: Oxysterols receptor LXR-alpha (Homo sapiens) (UniProt Q13133); assay: ATG_LXRa_TRANS: Attagene TRANS-FACTORIAL HepG2 Assay for human Liver X Receptor alpha (LXRa) (AID 2282980; active = hit-call score of the fitted dose curve at least 0.9, where 1 is the maximum); conditions: HepG2 Attagene TRANS reporter, LXRa transactivation
Chain of Oxysterols receptor LXR-alpha (Homo sapiens) (Q13133 whole entry, looked up): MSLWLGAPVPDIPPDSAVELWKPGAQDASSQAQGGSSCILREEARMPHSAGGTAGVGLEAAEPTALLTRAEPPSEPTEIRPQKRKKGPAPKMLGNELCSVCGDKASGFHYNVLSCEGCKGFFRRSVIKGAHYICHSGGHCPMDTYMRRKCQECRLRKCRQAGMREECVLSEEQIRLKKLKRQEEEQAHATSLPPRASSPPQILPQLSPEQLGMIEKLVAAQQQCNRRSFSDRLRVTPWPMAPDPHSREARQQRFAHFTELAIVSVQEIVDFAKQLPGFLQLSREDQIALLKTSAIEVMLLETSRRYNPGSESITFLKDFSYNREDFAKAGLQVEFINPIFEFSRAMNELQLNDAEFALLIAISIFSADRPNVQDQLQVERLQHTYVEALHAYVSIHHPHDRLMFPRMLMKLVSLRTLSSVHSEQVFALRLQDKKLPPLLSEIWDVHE
In short: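 Transient HepG2 transfectants, 24 h dosing, RT-PCR/CE mRNA reporter quantitation; gain-of-signal vs DMSO.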

[17] = target: Transcriptional activator Myb (Homo sapiens) (UniProt P10242); assay: ATG_Myb_CIS: Attagene CIS-FACTORIAL HepG2 Assay for human Myeloblastosis (Myb) Proto-Oncogene Transcription Factor (AID 2282986); conditions: HepG2 Attagene CIS-FACTORIAL Myb reporter transcription; actives raise or lower the signal
In short: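 Transiently transfected HepG2 cells, treated 24 h. Reporter mRNA quantified by RT-PCR/capillary electrophoresis; bidirectional fit relative to DMSO.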

[18] = ATG_NFI_CIS: Attagene CIS-FACTORIAL HepG2 Assay for human Nuclear Factor I (NFI) (AID 2282989); conditions: HepG2 cis-regulatory reporter, NFI response element transcription; actives raise or lower the signal
In short: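 Cells: human liver HepG2, transiently transfected with promoter-regulated reporter transcription units. Exposure 24 h. Detection: fluorescent RT-PCR products separated by capillary electrophoresis, normalised to DMSO negative control.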

[19] = ATG_Oct_MLP_CIS: Attagene CIS-FACTORIAL HepG2 Assay for human Octamer-Binding Transcription Factor (Oct) (AID 2282993); conditions: HepG2 Attagene cis-factorial Oct reporter, mRNA; actives raise or lower the signal
In short: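 HepG2, transient MRTU transfection, cis promoter elements; 24 h dosing; RT-PCR/CE fluorescence read-out of reporter mRNA; fit both directions vs DMSO.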

[20] = target: Bile acid receptor (Homo sapiens) (UniProt Q96RI1); assay: ATG_FXR_TRANS: Attagene TRANS-FACTORIAL HepG2 Assay for Farnesoid X Receptor (FXR) (AID 2282979; active = hit-call score of the fitted dose curve at least 0.9, where 1 is the maximum;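 also: hits raise reporter mRNA above DMSO so AC50 marks FXR activation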); conditions: HepG2 Attagene TRANS FXR-GAL4 reporter transcription
Chain of Bile acid receptor (Homo sapiens) (Q96RI1 whole entry, looked up, the tested form may be a part): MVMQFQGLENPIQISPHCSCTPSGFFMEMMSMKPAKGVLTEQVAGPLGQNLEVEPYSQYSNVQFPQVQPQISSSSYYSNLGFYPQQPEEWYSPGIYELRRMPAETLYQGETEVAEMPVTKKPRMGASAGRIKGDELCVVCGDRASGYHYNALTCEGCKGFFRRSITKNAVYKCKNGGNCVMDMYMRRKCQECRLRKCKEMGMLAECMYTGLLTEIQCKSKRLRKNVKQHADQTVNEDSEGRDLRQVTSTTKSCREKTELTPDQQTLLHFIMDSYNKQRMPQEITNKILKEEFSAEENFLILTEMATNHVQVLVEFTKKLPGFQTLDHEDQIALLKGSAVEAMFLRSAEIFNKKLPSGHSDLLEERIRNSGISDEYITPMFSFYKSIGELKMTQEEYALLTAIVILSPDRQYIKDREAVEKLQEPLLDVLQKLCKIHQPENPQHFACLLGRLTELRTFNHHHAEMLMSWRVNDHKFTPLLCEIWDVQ
In short: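 Chimeric FXR-GAL4 activity in transiently transfected human HepG2 liver cells is scored as induction of reporter mRNA after 24 h of dosing. Detection uses RT-PCR with fluorescent labelling and capillary electrophoresis, with DMSO serving as baseline.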

Measured: AC50

CC(C)(c1cc(Br)c(O)c(Br)c1)c1cc(Br)c(O)c(Br)c1
active: [7] 53.3 µM | [8] 38.2 µM | [10] 55.9 µM and 57.6 µM | [11] 22.9 µM | [12] 31.1 µM | [13] 31.6 µM | [14] 32.1 µM | [15] 30.1 µM
inactive: [1] | [2] | [3] | [4] | [5] | [6] | [7] | [8] | [9] | [11]

Cc1c2ccccc2c(C)c2c1ccc1ccccc12
active: [8] 64.1 µM | [10] 12.4 µM | [13] 15.2 µM | [14] 20 µM | [15] 28.6 µM
not listed: [3] | [6] | [19] | [20]
inactive: all other assays above

CCCCCCCCCCCC[N+](C)(C)C
active: [10] 25.3 µM and 18.9 µM | [13] 20 µM | [14] 25.8 µM | [15] 29.9 µM
not listed: [17] | [19] | [20]
inactive: all other assays above

CC[C@@H]1C[C@H](N(Cc2cc(C(F)(F)F)cc(C(F)(F)F)c2)C(C)=O)c2cc(C(F)(F)F)ccc2N1C(=O)OC(C)C
active: [1] 100 µM
not listed: [6] | [17] | [18] | [20]
inactive: all other assays above

CCCCOC(=O)CC(CC(=O)OCCCC)(OC(C)=O)C(=O)OCCCC
not listed: [2] | [16] | [17] | [18] | [20]
inactive: all other assays above

O=c1c(-c2ccc(O)cc2)coc2cc(O)cc(O)c12
active: [9] 73.5 µM and 168 µM | [19] 49.4 µM | [13] 29.2 µM | [15] 29.1 µM
inactive: [1] | [20] | [16] | [2] | [3] | [4] | [6] | [7] | [8] | [9] | [10] | [19] | [11] | [12] | [14]

CC1=CC(=O)/C(=C(/C)O)C(=O)O1
not listed: [2] | [5] | [6] | [9] | [17] | [20]
inactive: all other assays above
